Screening results: PubChem BioAssay, Pan Lab, Icahn School of Medicine at Mount Sinai
RBX1-CUL1 inh: inhibitors of human ROC1-CUL1 ubiquitin ligase activity. E3 ubiquitin-protein ligase RBX1 (Homo sapiens) + Cullin-1 (Homo sapiens), P62877+Q13616. in vitro K48 di-Ub FRET, acceptor:donor ratio, 45 min. inhibition, % at 10 µM. hit rate 0.6% among 140,000. AID 1347404, 2020; in the data active means inhibition above about 25%
Starred values were filed as active, the others as inactive. The full list was thinned out, with hits kept by preference.

SMILES | RBX1-CUL1 inh
COCCN1C(=O)c2cccc3c(Cl)ccc(c23)C1=O | 10
COc1ccc(N2CCN(S(=O)(=O)N3CCCC3)CC2)cc1 | 5
Cc1c(CNC(=O)C2CC2c2ccc(C(C)(C)C)cc2)cnn1C (stereo not drawn) | 11
Oc1c(Br)cc(Br)nc1Br | 2
CCC(=O)NC1CCCc2nc(-c3ccccc3)ncc21 (stereo not drawn) | 8
CCCCCOc1ccc(C2C(C(=O)c3cc4ccccc4o3)C(=O)C(=O)N2c2nc3ccc(OCC)cc3s2)cc1OC (stereo not drawn) | -6
CC(C)c1ccc(N2C(=O)/C(=C/c3ccc(Sc4ccccc4)o3)C(=O)NC2=S)cc1 | 97*
Cc1ccc(-c2n[nH]c(=S)n2/N=C/C=C/c2ccco2)cc1 | 6
COc1ccc(OC)c(NC(=O)c2c(NCc3ccc(C)o3)sc3c2CCCCC3)c1 | 30*
C=CCOc1ccc(/C=C2\SC(=Nc3ccccc3)NC2=O)cc1OCC | -3
CCCc1noc(CN2CCC(N3CCSCC3)CC2)n1 | 0
CC1=C(C(=O)N2CCC(CCC(=O)NC3CC3)CC2)OCCO1 | -13
CCCCCCCC1=NN2C(=N)/C(=C/c3ccc(-c4ccc(Cl)cc4)o3)C(=O)N=C2S1 | 3
CCc1cc2c(cc1O)C(=O)c1ccccc1C2=O | -1
Cc1cc(Br)ccc1NC(=O)CN1CCC(C)CC1 | 98*
C=CCNCCOc1cc(Cl)ccc1Cl | -6
O=c1oc2cc3oc4c(c3cc2c(-c2ccccc2)c1-c1ccccc1)CCCC4 | 16
COc1ccc(N2CCN(C(=O)c3oc4ccc(C)cc4c3C)CC2)cc1 | 0
CC1=NC(=O)NC(c2ccc(Br)cc2)C1C(=O)Nc1cccc(C)c1C (stereo not drawn) | 7
Cc1ccc2occ(/C=N\NC(=O)COc3ccccc3-c3ccnn3-c3ccccc3)c(=O)c2c1 | 3
CCc1ccccc1OCC(=O)Nc1nc(-c2ccc(F)cc2)cs1 | -2
O=C1NC(=S)N(c2cccc(Br)c2)C(=O)/C1=C/c1cc(Br)c(O)c(Br)c1 | 4
CCN(CC)c1ccc(/C=C2/N=C(c3ccc(OC)c(OC)c3)OC2=O)cc1 | 21
CCOC(=O)c1c(NC(=O)c2c(F)cccc2F)sc(C)c1-c1cccc(Cl)c1 | 1
O=C1ON=C(c2ccccc2)/C1=C/c1ccc(Br)s1 | -5
SMILES | RBX1-CUL1 inh
COCCN1CCCC2(CCN(C3CCOCC3)C2)C1 (stereo not drawn) | 5
COCCn1cnc2cc(NC(=O)C3CCCCC3)cc(C(=O)NCCCN3CCCC3=O)c21 | 11
O=C(NN1C(=O)C2CCCCC2C1=O)c1cccnc1 (stereo not drawn) | 9
O=C(Nc1ccc2scnc2c1)c1ccc(C2CCCN2)s1 (stereo not drawn) | 99*
O=C(O)CSc1nnc2c(n1)OC(c1ccc(Cl)cc1)Nc1ccccc1-2 (stereo not drawn) | -6
COc1ccc(-c2ccc(OC)c(OC)c2OC)c(OC)c1OC | -5
Cc1cc(Nc2cccc3ccccc23)nc2ccccc12 | -5
CC(=O)c1cccc(NC(=O)/C=C/c2ccc(Br)cc2)c1 | 5
O=C(/C=C/c1cccnc1)c1ccc2c(c1)OCCO2 | 71*
Cc1c(Cl)c(=O)oc2cc(OC(=O)C(CC(C)C)NC(=O)OC(C)(C)C)c(Cl)cc12 (stereo not drawn) | 8
Cc1cc(C(F)(F)F)n(C2=NC(=N)CC(=O)N2)n1 | -10
COc1ccc(Br)cc1/C=C/C(=O)c1ccc(OS(C)(=O)=O)cc1 | 0
CCOC(=O)c1ccc(N2NC(=O)/C(=C/c3cccc(OC(=O)c4cccs4)c3)C2=O)cc1 | 67*
O=C(COc1cccc2ccccc12)Nc1ccc(Cl)cc1C(=O)O | 25*
OC(COc1cccc(CNCCc2cnc[nH]2)c1)CN1CCCCCC1 (stereo not drawn) | -5
Cc1ccc(C)c(OC(=O)c2ccc(=O)oc2)c1 | 28*
O=C(Nc1ccc(-c2cccc(F)c2)cc1)C1CCCN(C(=O)c2ccoc2)C1 (stereo not drawn) | 92*
CCc1cc2c(=O)n(-c3ccc(Cl)cc3)c(SCC(=O)c3ccccc3)nc2s1 | -11
CCN(Cc1ccccc1)C(=O)c1coc(COc2ccccc2)n1 | -8
Cc1cc(C)cc(N2C(=O)NC(=O)/C(=C/c3ccc(-c4cccc(C(=O)O)c4)o3)C2=O)c1 | 85*
